Experimental data published in PubChem BioAssay AID1159580 (chemical genetic matrix, 2015).
Values joined by “and” are separate entries in the source; they are usually repeats but may differ in a detail not shown here. Equal entries are not always repeated. In all, about 5,500 compounds went through this assay and about 2,000 (36%) were called active. About 18% were inconclusive and are not listed. Cut-off read from the data, not from the text of the source: active = normalized growth mostly below about 0.91 (no sharp cut-off); inconclusive = no clear call, values can overlap the other calls; inactive = mostly above about 0.92. The list shows a part of the results.

Assay: chemical genetic growth profiling, strain panel (AID 1159580);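 note: tested at 20 µM; growth read once vehicle control cultures reached saturation at 30 °C; 1 = growth at the plate median or of vehicle wells; lower values mean less growth of the strain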
Details: growth OD

Measured: normalized growth

CC(C)OC(=O)Nc1cccc(Cl)c1
inactive: S. cerevisiae deletion strains, locus YAL013W, strain DEP1, stronger effect = lower value 0.988 | S. cerevisiae deletion strains, locus YBR229C, strain ROT2, stronger effect = lower value 0.979 | S. cerevisiae deletion strains, locus YCL029C, strain bik1, stronger effect = lower value 0.991 | S. cerevisiae deletion strains, locus YDL035C, strain GPR1, stronger effect = lower value 0.966 | S. cerevisiae deletion strains, locus YDL074C, strain BRE1, stronger effect = lower value 0.899 | S. cerevisiae deletion strains, locus YDL101C, strain DUN1, stronger effect = lower value 0.986 | S. cerevisiae deletion strains, locus YDL134C, strain PPH21, stronger effect = lower value 0.973 | S. cerevisiae deletion strains, locus YDL185W, strain tfp1, stronger effect = lower value 0.997 | S. cerevisiae deletion strains, locus YDL192W, strain arf1, stronger effect = lower value 0.995 | S. cerevisiae deletion strains, locus YDR101C, strain arx1, stronger effect = lower value 0.984 | S. cerevisiae deletion strains, locus YDR150W, strain NUM1, stronger effect = lower value 0.992 | S. cerevisiae deletion strains, locus YDR162C, strain NBP2, stronger effect = lower value 0.979 | S. cerevisiae deletion strains, locus YDR318W, strain mcm21, stronger effect = lower value 0.978 | S. cerevisiae deletion strains, locus YDR388W, stronger effect = lower value 0.989 | S. cerevisiae deletion strains, locus YDR502C, strain sam2, stronger effect = lower value 0.973 | S. cerevisiae deletion strains, locus YEL061C, strain CIN8, stronger effect = lower value 0.992 | S. cerevisiae deletion strains, locus YER110C, stronger effect = lower value 0.986 | S. cerevisiae deletion strains, locus YER155C, strain BEM2, stronger effect = lower value 0.987 | S. cerevisiae deletion strains, locus YER167W, strain BCK2, stronger effect = lower value 0.949 | S. cerevisiae deletion strains, locus YGL078C, strain dbp3, stronger effect = lower value 0.997 | S. cerevisiae deletion strains, locus YGL086W, strain mad1, stronger effect = lower value 0.995 | S. cerevisiae deletion strains, locus YGL248W, strain PDE1, stronger effect = lower value 0.962 | S. cerevisiae deletion strains, locus YGR078C, strain PAC10, stronger effect = lower value 0.955 | S. cerevisiae deletion strains, locus YGR135W, strain pre9, stronger effect = lower value 0.969 | S. cerevisiae deletion strains, locus YGR229C, strain SMI1, stronger effect = lower value 0.941 | S. cerevisiae deletion strains, locus YHR030C, strain SLT2, stronger effect = lower value 0.983 and 1.01 | S. cerevisiae deletion strains, locus YHR079C, strain IRE1 (second series), stronger effect = lower value 0.973 | S. cerevisiae deletion strains, locus YHR079C, strain IRE1, stronger effect = lower value 0.975 | S. cerevisiae deletion strains, locus YHR094C, strain hxt1, stronger effect = lower value 0.988 | S. cerevisiae deletion strains, locus YHR129C, strain ARP1, stronger effect = lower value 0.993 | S. cerevisiae deletion strains, locus YHR200W, strain rpn10, stronger effect = lower value 0.985 | S. cerevisiae deletion strains, locus YIL066C, strain RNR3, stronger effect = lower value 0.905 | S. cerevisiae deletion strains, locus YIL073C, strain SPO22, stronger effect = lower value 0.895 | S. cerevisiae deletion strains, locus YIL125W, strain kgd1, stronger effect = lower value 0.992 | S. cerevisiae deletion strains, locus YIR030C, strain dcg1, stronger effect = lower value 0.981 | S. cerevisiae deletion strains, locus YJL095W, strain BCK1, stronger effect = lower value 0.976 and 1 | S. cerevisiae deletion strains, locus YJL134W, strain LCB3, stronger effect = lower value 1.01 | S. cerevisiae deletion strains, locus YJL168C, strain set2, stronger effect = lower value 0.987 | S. cerevisiae deletion strains, locus YJL187C, strain SWE1 (second series), stronger effect = lower value 0.99 | S. cerevisiae deletion strains, locus YJR043C, strain POL32, stronger effect = lower value 1.07 | S. cerevisiae deletion strains, locus YJR066W, strain TOR1, stronger effect = lower value 0.937 | S. cerevisiae deletion strains, locus YJR075W, strain HOC1, stronger effect = lower value 0.994 | S. cerevisiae deletion strains, locus YKL009W, strain mrt4, stronger effect = lower value 0.954 | S. cerevisiae deletion strains, locus YKL068W, stronger effect = lower value 0.997 | S. cerevisiae deletion strains, locus YKL085W, strain MDH1 (second series), stronger effect = lower value 0.991 | S. cerevisiae deletion strains, locus YKL085W, strain MDH1, stronger effect = lower value 0.991 | S. cerevisiae deletion strains, locus YKL190W, strain CNB1, stronger effect = lower value 0.98 | S. cerevisiae deletion strains, locus YKR001C, strain vps1, stronger effect = lower value 0.958 | S. cerevisiae deletion strains, locus YLR039C, strain RIC1, stronger effect = lower value 0.951 | S. cerevisiae deletion strains, locus YLR058C, strain SHM2, stronger effect = lower value 0.987 | S. cerevisiae deletion strains, locus YLR102C, strain apc9, stronger effect = lower value 0.987 | S. cerevisiae deletion strains, locus YLR113W, strain HOG1, stronger effect = lower value 0.87 | S. cerevisiae deletion strains, locus YLR262C, strain YPT6, stronger effect = lower value 0.888 | S. cerevisiae deletion strains, locus YLR268W, strain sec22, stronger effect = lower value 0.99 | S. cerevisiae deletion strains, locus YLR330W, strain CHS5, stronger effect = lower value 0.995 | S. cerevisiae deletion strains, locus YLR342W, strain FKS1 (second series), stronger effect = lower value 0.944 | S. cerevisiae deletion strains, locus YLR371W, strain rom2, stronger effect = lower value 0.974 | S. cerevisiae deletion strains, locus YML016C, strain PPZ1, stronger effect = lower value 0.993 | S. cerevisiae deletion strains, locus YML032C, strain rad52, stronger effect = lower value 0.936 | S. cerevisiae deletion strains, locus YML124C, strain tub3, stronger effect = lower value 0.985 | S. cerevisiae deletion strains, locus YMR078C, strain ctf18, stronger effect = lower value 0.935 | S. cerevisiae deletion strains, locus YMR223W, strain ubp8, stronger effect = lower value 0.959 | S. cerevisiae deletion strains, locus YMR263W, strain SAP30, stronger effect = lower value 0.988 | S. cerevisiae deletion strains, locus YMR307W, strain GAS1, stronger effect = lower value 0.891 | S. cerevisiae deletion strains, locus YNL128W, strain TEP1, stronger effect = lower value 1.01 | S. cerevisiae deletion strains, locus YNL153C, strain GIM3, stronger effect = lower value 0.999 | S. cerevisiae deletion strains, locus YNL183C, strain NPR1, stronger effect = lower value 0.94 | S. cerevisiae deletion strains, locus YNL233W, strain BNI4, stronger effect = lower value 1 | S. cerevisiae deletion strains, locus YNL250W, strain rad50, stronger effect = lower value 0.955 | S. cerevisiae deletion strains, locus YNL271C, strain bni1, stronger effect = lower value 0.976 | S. cerevisiae deletion strains, locus YNL298W, strain CLA4, stronger effect = lower value 0.998 | S. cerevisiae deletion strains, locus YNL322C, strain KRE1, stronger effect = lower value 1 | S. cerevisiae deletion strains, locus YNR052C, strain pop2, stronger effect = lower value 0.985 | S. cerevisiae deletion strains, locus YOL006C, strain TOP1, stronger effect = lower value 0.712 | S. cerevisiae deletion strains, locus YOL012C, strain htz1 0.915 | S. cerevisiae deletion strains, locus YOL147C, strain pex11, stronger effect = lower value 0.98 | S. cerevisiae deletion strains, locus YOR061W, strain CKA2, stronger effect = lower value 0.992 | S. cerevisiae deletion strains, locus YOR069W, strain VPS5, stronger effect = lower value 0.996 | S. cerevisiae deletion strains, locus YOR136W, strain idh2, stronger effect = lower value 0.977 | S. cerevisiae deletion strains, locus YOR144C, strain elg1, stronger effect = lower value 0.987 | S. cerevisiae deletion strains, locus YOR184W, strain ser1, stronger effect = lower value 0.906 | S. cerevisiae deletion strains, locus YOR231W, strain MKK1, stronger effect = lower value 0.985 | S. cerevisiae deletion strains, locus YOR316C, strain cot1, stronger effect = lower value 0.995 | S. cerevisiae deletion strains, locus YPL055C, strain LGE1, stronger effect = lower value 0.955 | S. cerevisiae deletion strains, locus YPL241C, strain CIN2, stronger effect = lower value 0.994 | S. cerevisiae deletion strains, locus YPL256C, strain CLN2, stronger effect = lower value 0.992 | S. cerevisiae deletion strains, locus YPR119W, strain clb2, stronger effect = lower value 0.986 | S. cerevisiae deletion strains, locus YPR141C, strain kar3, stronger effect = lower value 0.995 | S. cerevisiae deletion strains, locus YPR163C, strain tif3, stronger effect = lower value 0.983 | S. cerevisiae deletion strains, locus YPR167C, strain met16, stronger effect = lower value 0.986 | S. cerevisiae deletion strains, strain wtn01, stronger effect = lower value 0.976 | S. cerevisiae strains, strain wild type, stronger effect = lower value 0.997
active: S. cerevisiae deletion strains, locus YBR021W, strain FUR4, stronger effect = lower value 0.821 | S. cerevisiae deletion strains, locus YGR252W, strain gcn5, stronger effect = lower value 0.752 | S. cerevisiae deletion strains, locus YLR418C, strain cdc73, stronger effect = lower value 0.828 | S. cerevisiae deletion strains, locus YNL067W, strain RPL9B, stronger effect = lower value 0.301 | S. cerevisiae deletion strains, locus YNL307C, strain MCK1, stronger effect = lower value 0.863
